Compound activity (PubChem BioAssay)
L3MBTL1 inh = qHTS Assay for the Inhibitors of L3MBTL1; AlphaScreen L3MBTL1–H3K9me1 peptide binding; Potency, µM (doses to about 57.1 µM), for inactives: at the highest dose activity, negative = inhibition, usual class: inhibitors; 0.66% of 230,000 active; further: on the % scale 0 is the no-effect control and ±100 the full control effect; nearly all actives have a fitted effect of over 60% in size
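L3MBTL1 (50 nM) pre-complexed 30 min with biotinylated H3(1-15)K9me1 peptide (75 nM), then compounds added for 30 min at room temperature; AlphaScreen streptavidin donor/nickel chelate acceptor beads (10 ug/mL final) read after 30 min dark incubation.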
BAZ2B inh = qHTS Assay for Inhibitors of BAZ2B | AlphaScreen BAZ2B-H3K14Ac peptide displacement | 4.4% of 360,000 active | Bromodomain adjacent to zinc finger domain protein 2B (Homo sapiens), Q9UIF8 | Potency, µM (titrated, usually from 114 µM), for inactives: at the highest dose activity change, negative = inhibition, most hits filed as inhibitors; further: on the % scale 0 is the no-effect control and ±100 the full control effect; nearly all actives have a fitted effect of over 60% in size
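AlphaScreen displacement: compounds (up to 110uM) incubated 30 min at room temperature with a preformed 50 nM BAZ2B/50 nM biotinylated H3K14Ac peptide complex in PBS pH 7.4 with Tween-20. Donor and acceptor beads at 10 ug/mL final added, 20 min light-protected before reading.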
Sfp inh = qHTS Assay for Inhibitors of Bacillus subtilis Sfp phosphopantetheinyl transferase (PPTase); 4'-phosphopantetheinyl transferase ffp (Bacillus subtilis), Q9F4F7; Biochemical Sfp PPTase activity, qHTS; Potency, µM, inactives show largest response in the series, negative = inhibition, actives largely listed as inhibitors; 3.5% of 310,000 active; AID 1490, 2009;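 further: the enzyme is Sfp with the accession as filed and its product quenches rhodamine fluorescence; 0% = enzyme reaction without inhibitor and -100% = no enzyme wells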
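After 15 min at room temperature with compound, 15 nM Sfp received 5 uM rhodamine-CoA plus 12.5 uM BHQ-2-ybbR (50 mM Hepes pH 7.6, 10 mM MgCl2). Rate came from the fluorescence difference over 30 min, ex 525/em 598 nm.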
HP1b chromo inh = HTS for Inhibitors of HP1-beta Chromodomain Interactions with Methylated Histone Tails | Chromobox protein homolog 1 (Homo sapiens), P83916 | AlphaScreen HP1-beta / biotin-H3K9me3 peptide binding | Potency, µM (top dose mostly 114 µM), inactives show at the top dose activity change, negative = inhibition, usual class: inhibitors | 0.56% of 390,000 active | AID 540317, 2011; further: nearly all actives have a fitted effect of over 70% in size
Target sequence (P83916 whole entry, looked up): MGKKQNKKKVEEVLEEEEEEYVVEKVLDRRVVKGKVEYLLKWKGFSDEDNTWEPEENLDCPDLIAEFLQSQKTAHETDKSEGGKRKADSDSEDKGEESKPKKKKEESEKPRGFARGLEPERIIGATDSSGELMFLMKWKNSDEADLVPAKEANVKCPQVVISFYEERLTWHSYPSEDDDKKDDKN
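Compound inhibition of the preformed complex between 50 nM HP1-beta and 50 nM biotinylated H3K9me3 peptide was read by AlphaScreen. Buffer was PBS pH 7.4 with 0.01% Tween-20. Incubations ran 30 min at room temperature, with 10 ug/mL donor/acceptor beads.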
G9a block = qHTS Assay for Inhibitors of Histone Lysine Methyltransferase G9a | Histone-lysine N-methyltransferase EHMT2 (Homo sapiens), Q96KQ7 | G9a H3K9 monomethylation, AlphaScreen, 2 h | Potency, µM (titrated, usually from 102 µM), for the others: at the top dose activity, negative = inhibition, actives largely listed as inhibitors | 8.8% of 350,000 active | AID 504332, 2011; further: on the % scale 0 is the no-effect control and ±100 the full control effect; nearly all actives have a fitted effect of over 75% in size
Target sequence (Q96KQ7 913-1193 limits assumed): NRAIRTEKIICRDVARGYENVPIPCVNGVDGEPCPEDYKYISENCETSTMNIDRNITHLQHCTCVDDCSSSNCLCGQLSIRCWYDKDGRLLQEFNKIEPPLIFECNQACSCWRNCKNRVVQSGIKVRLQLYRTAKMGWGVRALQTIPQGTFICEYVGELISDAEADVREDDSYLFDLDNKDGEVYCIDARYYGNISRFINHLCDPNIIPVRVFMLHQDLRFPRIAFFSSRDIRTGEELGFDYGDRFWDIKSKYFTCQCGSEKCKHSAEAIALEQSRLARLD
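Using a bead-based AlphaScreen, monomethylated H3K9 product from 2 h room-temperature reactions (G9a 20 nM, peptide 500 nM, SAM 20 uM) was detected with 0.5 ug/mL rabbit anti-H3K9me1 antibody.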
JMJD2A Tudor inh = qHTS Assay for Inhibitors of JMJD2A-Tudor Domain; Lysine-specific demethylase 4A (Homo sapiens), O75164; AlphaScreen JMJD2A-Tudor / H3K4me3 peptide binding; Potency, µM (top dose mostly 114 µM), for the others: at the highest dose activity change, negative = inhibition, most hits filed as inhibitors; 4.4% of 390,000 active; further: on the % scale 0 is the no-effect control and ±100 the full control effect; nearly all actives have a fitted effect of over 50% in size
Active calls of the source: *; ? = inconclusive; / = no result shown; [ ] = remark or other dose. The list is not random: actives were taken first. Their share in the collection is about 12%. The call rests on the fitted dose curve; in most records, active means well fitted curve in the direction sought with a large enough effect; inconclusive means small, poorly fitted or top-dose-only effect, or another doubt; inactive means no such curve, though single readings can be large; an effect the other way counts as inactive or inconclusive. Potency means the concentration at half of the fitted maximal effect.

SMILES	L3MBTL1 inh	BAZ2B inh	Sfp inh	HP1b chromo inh	G9a block	JMJD2A Tudor inh
CCOC(=O)C(=NC(C)C)NNc1cc(Cl)ccc1Cl	-3%	?	-23%	14%	8.9µM*	?
COc1ccccc1Cn1cc(C(=O)c2ccc(F)cc2)c(=O)c2cc3c(cc21)OCO3	/	-1%[57.1 µM]	/	46%	-2%[59 µM]	0%
Cc1ccc2[nH]c(C(=O)N/N=C/c3ccccc3O)c(C)c2c1	/	-10%	21%	26%	14%	-21%
COc1ccc(CNc2ncnc3ccc(-c4ccccc4CN(C)C)cc23)c(OC)c1	/	/	-21%	/	/	/
c1cncc(-c2nccc(-n3ccnc3)n2)c1	/	/	3%	/	/	/
COC(=O)/C(=C1\OC(=O)C(c2ccccc2)C1=O)c1ccccc1 (centres undefined)	/	/	27%	/	/	/
CN1CCN(C2=C(Cl)C(=O)N(c3ccc(Cl)c(Cl)c3)C2=O)CC1	-1%	?	4%	42%	32µM*	22µM*
O=C1CCSC2(C(=O)N(Cc3ccc(F)cc3)c3ccccc32)N1c1ccc(Cl)cc1 (centres undefined)	/	-16%[57.1 µM]	/	12%	?	-32%
COc1ccc(C(=O)N2CCN(C3CCCCC3)CC2)cc1OC	1%	50µM*	-22%	?	10µM*	28µM*
COc1ccc2c(Sc3ccccc3)c(C(=O)NCCN(C)C)[nH]c2c1	/	-16%	/	4%	?	-31%
CCCCOc1cccc(C2c3c(-c4cc(C)ccc4O)n[nH]c3C(=O)N2CCOC)c1 (centres undefined)	/	-34%	/	12%	-3%[59 µM]	?
O=c1oc2ccccc2c(N2CCCCC2)c1CN1CCCC1	4%	6%	14%	23%	11%[59 µM]	4%
O=C(Cc1nc2ccccc2[nH]1)c1cccc([N+](=O)[O-])c1	-2%	?	14µM*	11%	/	?
CCc1cccc(C)c1NC(=O)C1CCN(c2nnc(C)c3c(C)n(-c4ccccc4)nc23)CC1	/	-27%	/	22%	-6%[59 µM]	-17%
COc1ccc(CCC(=O)NNC(=O)Nc2ccc(OC)c(OC)c2)cc1	/	-1%	8%	38%	2%	3%
CCn1c(CCCCc2n[nH]c(=S)n2CC)n[nH]c1=S	0%	-29%	-28%	?	20µM*	4.5µM*
Cc1ccc(OCC(=O)NNC(=S)NC(=O)c2cccs2)c(C)c1	/	1%	16%	43%	/	-23%
Cc1nn(Cc2ccccc2)c(C)c1NC(=O)CCCn1nc([N+](=O)[O-])c(Cl)c1C	-2%	8%	5%	13%	22%	40µM*
Nc1c(Cl)cc(C2=NCCn3c2c2ccc(C(F)(F)F)cc2[n+]3[O-])cc1Cl	-8%	?	/	18%	?	4.5µM*
Cc1cc(=O)[nH]c(NN)n1	/	0%	45µM*	27%	/	-4%[11.4 µM]
Oc1ccc(/C=C/c2nc(-c3ccccc3O)n(-c3ccccc3)n2)cc1	-5%	?	?	-10%	-1%[12.7 µM]	?
O=C(Nc1ccc2c(c1)OCO2)c1ccccn1	-3%	?	/	?	1.6µM*	4.5µM*
CCCOc1ccc(C(=O)CCC(=O)Nc2ccc(N3CCN(C)CC3)cc2)cc1	?	50µM*	/	-21%	?	56µM*
CN(CC(=O)Nc1ccc(Cl)c(C(F)(F)F)c1)C(=O)c1cc(-c2ccncc2)nc2ccccc12	-4%	-24%	/	-2%	17%[2.33 µM]	?
COc1ccccc1-n1c(CNC(=O)c2ccco2)n[nH]c1=S	/	-2%	-2%	42%	25µM*	?
SMILES	L3MBTL1 inh	BAZ2B inh	Sfp inh	HP1b chromo inh	G9a block	JMJD2A Tudor inh
COc1cccc(CNC(=O)c2nn(-c3ccc(C)cc3)c(=O)c3c2c2ccccc2n3C)c1	/	/	/	25%	10%[59 µM]	-6%
Cc1ccc2c(c1)C(=O)OC(C(=O)Nc1ncc(Cc3ccccc3Cl)s1)C2 (centres undefined)	/	-5%	/	19%	0%[59 µM]	-4%
COc1ccc(-c2c(C)c3ccc(O)c(CN4CCC(C)CC4)c3oc2=O)cc1OC	/	7%	/	25%[57 µM]	9%[59 µM]	-6%
CCN(CC)CCN1C(=O)C(=O)/C(=C(/O)c2ccc(F)cc2)C1c1ccncc1 (centres undefined)	8%	-4%	8%	28%	11%[59 µM]	-21%
Cc1cc(O)ccc1NC(=S)NC(=O)c1cncc(Br)c1	8%	5%	56µM*	8%	?	-9%
CCOc1ccc(NC(C(=O)Nc2cccc(C(C)=O)c2)c2ccccc2)cc1 (centres undefined)	?	40µM*	9%	-37%	45µM*	?
Fc1ccc(Br)cc1C1C=C(c2cccnc2)Nc2ncnn21 (centres undefined)	-2%	-7%	9%	43%	45µM*	?
Cc1ccc(S(=O)(=O)Nc2ccsc2C#N)cc1	/	?	9%	35%	40µM*	-5%
Cc1ccc(Cl)cc1N1CCN(C(=O)CCS(=O)(=O)c2ccc3c(c2)oc(=O)n3C)CC1	/	-2%[57.1 µM]	/	4%	-33%[59 µM]	-14%
CSCSC1=C(C#N)C(c2ccccc2Cl)C(C(C)=O)=C(C)N1 (centres undefined)	9%	30%	?	59%	4µM*	-29%
CC(=O)c1ccc(NS(=O)(=O)Cc2ccccc2)cc1	6%	1%	25%	60%	10%[59 µM]	-18%
